The source of these data is PubChem BioAssay (Tox21).

Records with an inconclusive call do not appear. A call without a number means that no potency is given here. Activity calls are given as the source filed them. Calls come from the whole dose curve; as a rule, active = well fitted activation curve with a large enough effect in the signal ratio in the repeat runs (not every such curve was filed as active); inconclusive = weak or mixed curves, or effect the other way; inactive = flat fitted curve, though single readings scatter; the % refers to the signal ratio.
Potency is the fitted concentration of half-maximal effect.

Sequence of Estrogen receptor beta (Homo sapiens) (Q92731 whole entry, looked up): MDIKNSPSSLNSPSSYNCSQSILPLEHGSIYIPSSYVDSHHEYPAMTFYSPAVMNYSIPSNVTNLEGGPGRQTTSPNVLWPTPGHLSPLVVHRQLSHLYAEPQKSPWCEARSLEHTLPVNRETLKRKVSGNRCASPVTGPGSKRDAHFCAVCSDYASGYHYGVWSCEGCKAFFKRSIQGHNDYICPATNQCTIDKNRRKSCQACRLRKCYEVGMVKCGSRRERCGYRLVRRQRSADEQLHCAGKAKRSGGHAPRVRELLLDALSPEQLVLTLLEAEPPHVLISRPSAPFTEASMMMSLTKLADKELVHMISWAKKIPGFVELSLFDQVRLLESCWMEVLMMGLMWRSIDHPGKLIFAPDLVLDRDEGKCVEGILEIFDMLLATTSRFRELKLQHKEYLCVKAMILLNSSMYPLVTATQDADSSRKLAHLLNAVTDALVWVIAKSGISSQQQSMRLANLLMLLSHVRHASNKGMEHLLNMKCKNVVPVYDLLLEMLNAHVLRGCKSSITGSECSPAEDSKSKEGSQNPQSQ

This assay has as its target Estrogen receptor beta (Homo sapiens) (UniProt Q92731). Put plainly: qHTS assay to identify small molecule agonists of the estrogen receptor beta (ER-beta) signaling pathway (AID 1259377). The settings on record: ER-beta-UAS-bla HEK293T, beta-lactamase FRET ratio, 16 h; series mostly up to 92.4 µM. The source says: U.S. Tox21 Program National Center for Advancing Translational Sciences [NCATS] NIH Chemical Genomics Center [NCGC] U.S. Environmental Protection Agency [EPA] National Institutes of Environmental Health Sciences [NIEHS] National Toxicology Program [NTP] U.S. Food and Drug Administration [FDA] Tox21 Assay Overview: Estrogen receptor (ER), a nuclear hormone receptor, plays an important role in development, metabolic homeostasis and reproduction. Two subtypes of ER, ER-alpha and ER-beta, have similar expression patterns with some uniqueness in both types. Endocrine disrupting chemicals (EDCs) and their interactions with steroid hormone receptors like ER causes disruption of normal endocrine function. To identify the compounds that activate ER signaling, an ER beta-UAS-bla GripTite cell line (Life technologies, Madison, WI, USA) containing a beta-lactamase reporter gene under the control of an Upstream Activator Sequence (UAS) was used to screen Tox21 10K compound library.
Tox21 Assay Protocol Summary: ER-beta-UAS-bla HEK293T cells were dispensed at 2,000 cells/5 uL of assay medium containing 2% charcoal stripped FBS per well into black wall/clear-bottom 1536-well plates using a Multidrop Combi (ThermoFisher Scientific, Waltham, MA) dispenser. After the assay plates were incubated at a 37C and 5% CO2 for 6 hr, 23 nL of compounds dissolved in DMSO, positive controls or DMSO only was transferred to the assay plate by a Pintool station (Kalypsys, San Diego, CA). The plates were incubated at 37C and 5% CO2 for 16 hr. Then 1 uL of LiveBLAzerTM B/G FRET substrate was added using a BioRAPTR FRD (Flying Reagent Dispenser, Aurora Discovery, San Diego, CA). After the plates were incubated at room temperature for 2 hours, fluorescence intensity was measured by an Envision plate reader (PerkinElmer, Shelton, CT).
A general note: In qHTS, concentration-response curves come from the screen itself.
As to `C[C@H]1[C@@H](c2ccccc2)NC(=O)N1C`, the Potency entry is “inactive”.

Regarding `C=C(C)C1CC=C(C)C(=O)C1` (stereo not given), the Potency entry was “inactive”.

`CC(C)=CCC/C(C)=C/COC=O`: the Potency result was “inactive”.

As for `O=Cc1ccccc1Cl`, the Potency result is “inactive”.

As for `O=C1c2ccccc2C(=O)c2cc(Cl)ccc21`, the activation is 7.82% [at 8.39 µM] (inactive).

As for `CC(C)C[C@@H]1[C@H](c2ccccc2)OC(=O)N1CCCN1CCCCCC1`, the Potency result was “inactive”.

`CC/C=C\CCOC(=O)c1ccccc1O`: the Potency entry was “inactive”.

Consider `C=CCSSCCC`, for which the Potency result is “inactive”.

Take `O/N=C/C=N/O`: the Potency result is “inactive”.

Take `O=C(O)CSCC(=O)NC1CCSC1=O` (stereo not given): the Potency result is “inactive”.

In the case of `C=C(C)[C@@H]1CC=C(C)C(=O)C1`, the Potency entry was “inactive”.

Take `OC1(c2ccc(Cl)cc2)CCNCC1`: the Potency result was “inactive”.

Turning to `CC(=O)C1C(=O)C=C(C)OC1=O` (stereo not given), the Potency result is “inactive”.

With `CC(C)CO`, the Potency entry is “inactive”.

In the case of `COC(=O)CCCCC(CCSS/C(CCO)=C(\C)N(C=O)Cc1cnc(C)nc1N)SC(C)=O` (stereo not given), the Potency entry was “inactive”.

Take `CC(C)(C)NC[C@H](O)COc1cccc2c1CCCC2=O`: the Potency entry is “inactive”.

As to `CC(C)OC(=O)CCC(=O)OC(C)C`, the Potency entry was “inactive”.

On to `O=NN(CCCl)C(=O)NC1CCCCC1`, for which the Potency entry is “inactive”.

Consider `CCC(C)C(C)=O` (stereo not given), for which the Potency entry was “inactive”.

For the molecule `CCC/C=C(\C=O)CC`, the Potency result is “inactive”.

On to `Cc1cc(-c2ccccc2)nnc1NCCN1CCOCC1`, for which the Potency result is “inactive”.

Consider `C/C(=C1\CCOC(=O)S1)N(C=O)Cc1cnc(C)nc1N`, for which the Potency result is “inactive”.

For the molecule `CC1(C)CC(OC(=O)CCCCCCCCC(=O)OC2CC(C)(C)NC(C)(C)C2)CC(C)(C)N1`, the activation is -4.04% [at 19 µM] (inactive).

On to `N#Cc1cscn1`, for which the Potency result is “inactive”.

In the case of `COC(=O)c1cc(Cl)cc(Cl)c1`, the Potency result was “inactive”.

`C[C@]12CCC(=O)C=C1CC[C@H]1[C@@H]3CC[C@](O)(C(=O)CO)[C@@]3(C)C[C@H](O)[C@@]12F`: the Potency entry is “inactive”.

`Cc1ccccc1C(N)=O`: the Potency entry is “inactive”.

Turning to `Cc1c(Cl)cccc1Cl`, the Potency result was “inactive”.

Regarding `Cc1ccc(C(=O)O)cc1[N+](=O)[O-]`, the Potency entry is “inactive”.

For `C=CCOC(=O)CCCCCC`, the Potency entry was “inactive”.

For `CCO[Si](CC)(OCC)OCC`, the Potency entry was “inactive”.

Take `COc1ccc(CCO)cc1`: the Potency result is “inactive”.

On to `CCC(=O)Oc1ccc2c(c1)CC[C@@H]1[C@@H]2CC[C@@]2(C)[C@H]1C[C@@H](OC(=O)CC)[C@@H]2OC(=O)CC`, for which the Potency was 21.1 nM (active).

Consider `CN(C)CCN(C)CCO`, for which the Potency result is “inactive”.

With `CC(=O)C(C)O` (stereo not given), the Potency entry is “inactive”.

For the molecule `CCN1CCCC1CN` (stereo not given), the Potency result is “inactive”.

Regarding `O=C(Cl)c1ccccc1[N+](=O)[O-]`, the Potency entry was “inactive”.

Turning to `COC(=O)c1cccc(Cl)c1`, the Potency entry is “inactive”.

With `C=CC(=O)OCC1CCCO1` (stereo not given), the Potency entry was “inactive”.

Turning to `CCCCOCCOC(=O)COc1ccc(Cl)cc1Cl`, the Potency entry was “inactive”.
